High-throughput results (PubChem BioAssay)
NIH3T3 tox – cytotoxic compounds in NIH 3T3 cells; NIH 3T3 viability, CellTiter-Glo ATP luminescence, 48-72 h; Potency, µM (highest dose often 96.7 µM), for inactives: at the top dose activity change, negative = cytotoxicity, actives largely listed as inhibitors; 4.3% of 94,000 active; AID 1345082; further: nearly all actives have a fitted effect of over 55% in size
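Viability of NIH 3T3 cells after 48 or 72 hr compound treatment at 37 °C was assessed by CellTiter-Glo, with luminescence imaged following a 10 min room-temperature step.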
hNpr1 antagonist – blocks ANP-stimulated signaling of human Npr1 receptor; 1.6% of 76,000 active; Potency, µM (top dose mostly 46.3 µM), for inactives: top-dose activity change, negative = inhibition, actives largely listed as inhibitors; P16066; HEK293 hNpr1 GloSensor cGMP, ANP-stimulated luminescence; calls by dose curve; further: nearly all actives have a fitted effect of over 60% in size
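HEK293 cells stably expressing human Npr1 and cGMP GloSensor pGS-40F, loaded 2 h with 2% GloSensor reagent, given compound 30 min at room temperature. Luminescence read before and 20 min after 0.1 nM hNppA.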
FLuc inh – inhibitors of firefly (Photinus pyralis) luciferase. P08659. purified P. pyralis luciferase, luminescence, biochemical. Potency, µM (titrated, usually from 115 µM), hits mostly inhibitors. 2.5% of 76,000 active; further: nearly all actives have a fitted effect of over 65% in size
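Luminescence read by CCD imager after adding enzyme (10nM final) to wells holding compound, titrated in qHTS. Substrates 10uM each D-luciferin and ATP; buffer 50mM Tris acetate pH 7.5, 10mM Mg acetate, Tween-20, BSA.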
HEK293 tox – cytotoxic compounds in HEK 293 cells. 6.6% of 94,000 active. Potency, µM (titrated, usually from 115 µM), without a hit: at the top dose activity change, negative = cytotoxicity, usual class: inhibitors. HEK 293 viability, ATP luminescence (CellTiter-Glo), 48-72 h; further: nearly all actives have a fitted effect of over 60% in size
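Viability of HEK 293 cells, plated at 250 cells/well, was judged by cellular ATP after compound treatment for 48 or 72 hr. Luminescence was imaged 10 min after CellTiter-Glo addition at room temperature.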
GPT2 inh – blocks human glutamate pyruvate transaminase 2 | 0.25% of 100,000 active | Potency, µM (titrated, usually from 57.7 µM), without a hit: top-dose activity change, negative = inhibition, most hits filed as inhibitors | Q8TD30 | AID 1671188 | Recombinant GPT2, coupled pyruvate oxidase/HRP Amplex Red fluorescence; further: nearly all actives have a fitted effect of over 60% in size
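Fluorescence of coupled pyruvate oxidase/HRP/Amplex Red system (50uM Amplex, 30 min, dark) reports pyruvate formed by GPT2. Enzyme reaction: 10ng/uL GPT2, 2mM L-alanine, 250uM a-KG, 30 min room temperature, pH 7.5; 50uM AOA control.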
Starred values were filed as active, the others as inactive; i = inactive; u = inconclusive; x = not tested or not shown; [ ] = remark or other dose. This is a sample that favours compounds with a hit; in the whole collection about 10% have one here. Unless noted, the call rests on the fitted dose curve; in most records, active means well fitted curve in the direction sought with a large enough effect; inconclusive means small, poorly fitted or top-dose-only effect, or another doubt; inactive means no such curve, though single readings can be large; an effect the other way counts as inactive or inconclusive. On the % scale 0 is the no-effect control and ±100 the full control effect; potency means the concentration at half of the fitted maximal effect.

SMILES	NIH3T3 tox	hNpr1 antagonist	FLuc inh	HEK293 tox	GPT2 inh
O=C(c1ccc(Cl)cc1)N1CC2(CCCN2Cc2cc(F)c(F)c(F)c2)Cc2ccccc21 (stereo not given)	u	x	x	u	-14%
C[S+](=O)([O-])c1ccc(-c2cc(C(=O)NC3CCCC3)nn3cccc23)cc1	u	x	x	u	i
CC(=O)Nc1cccc(-c2nc(N3CCOCC3)cc3c2CN(Cc2cnn(C)c2)C3=O)c1	u	9%	i	-21%	-2%
COc1ccc(CC2CCOC3(CCN(C(=O)CC(C)C)CC3)C2)cc1 (stereo not given)	u	u	i	u	-32%
COc1ccc(F)cc1-c1cccc(C(=O)NCCN[S+](=O)([O-])CCC(F)(F)F)c1	u	x	x	79µM*	i
CN(C)c1ccc(C(=O)N2CCCC(COc3ccccc3C(=O)N3CCCC3)C2)cc1 (stereo not given)	-29%	1%	i	u	i
CN(Cc1ccc(N2CCOCC2)cc1)C(=O)CCC[C@H]1NC[C@@H]2C[C@H]1CN(Cc1ccccc1)C2	-25%	-10%	i	u	u
O=C(NC1CCCCC1)c1ccc2nnc(-c3cc(C(F)(F)F)cc(C(F)(F)F)c3)n2c1	32µM*	x	x	35µM*	i
COc1cccc(C(=O)N(C)Cc2ccccc2C(F)(F)F)c1	u	0%[70.6 µM]	i	100µM*	i
C[S+](=O)([O-])N1CCN(C(=O)c2nc3cccnc3n(CCc3ccccc3)c2=O)CC1	-9%	x	x	4%	i
Cc1ccc(C(=O)N[C@H]2CO[C@H]3[C@@H]2OC[C@@H]3Nc2nccc(-c3cccs3)n2)cc1	-16%[174 µM]	-5%[70.6 µM]	i	-3%[172 µM]	0%[88.5 µM]
CCOC(=O)c1ccc(NC(=O)Cn2c(N3CCc4ccccc4C3)nc(C)cc2=O)cc1	32µM*	-13%	i	32µM*	i
O=C(NCCc1ccccc1)c1ccc2nnc(-c3ccoc3)n2c1	-29%	x	x	u	i
CCn1ccnc1CN(C)Cc1cn(C)nc1-c1ccc(Oc2ccccc2)cc1	u	-8%	i	40µM*	-18%
COc1ccc(CCc2nc3nccc(-c4ccc(OC)c(OC)c4)n3n2)cc1	u	2%	u	35µM*	0%
CNc1nccc(N2CCC(CC(=O)N3CCN(C(C)=O)CC3)CC2)n1	-9%	0%	i	u	5%
COc1ccccc1Nc1ccnc(N2CCC(NC(=O)c3ccccc3OC)CC2)n1	u	x	x	u	i
Cc1ccc(N2CCN(C(=O)c3noc(-c4ccc(F)cc4)n3)CC2)cc1	1%	-21%	u	2%	i
C#CCNC(=O)C[C@@H]1c2nc(NC(=O)C3CCCCC3)sc2C[C@@H]2[C@](C)(CO)[C@H](O)CC[C@]21C	4%	1%	i	i	3%
CCc1ccc(NC(=O)c2ccc3c(c2)N(CC)C2CCCCN2C3=O)cc1 (stereo not given)	u	-9%	u	25µM*	i
O=C(CCC1CCN(C(=O)c2ccccn2)CC1)N1CCC(Cc2ccccc2)CC1	-37%	-17%	i	u	4%
Cc1cc(=O)n(CC(=O)Nc2ccc(C(C)C)cc2)c(N2CCN(c3ccccc3)CC2)n1	32µM*	-1%	i	u	3%
Cc1cc(C)c(CNC(=O)c2cc(-c3ccccc3C)cc3c2OCCN3C(C)C)c(=O)[nH]1	u	0%	i	u	-8%
O=C(c1ccccc1)N1CCN(C(=O)c2nnn3c2COC(c2ccccc2)C3)CC1 (stereo not given)	-24%	-3%	i	-30%	i
OC1CC(c2cc(N3CCC(c4nnc5ccccn45)CC3)ncn2)C1 (stereo not given)	-2%	3%	i	-1%	1%
SMILES	NIH3T3 tox	hNpr1 antagonist	FLuc inh	HEK293 tox	GPT2 inh
CC(=O)NC1(C)CCN(Cc2cccc(Nc3cccc(Cl)c3)c2)C1 (stereo not given)	45µM*	u	u	71µM*	-28%[88.5 µM]
CC(=O)N1CCC(N2C[C@H](O)C[C@H]2c2nc(-c3cccc(C)c3)no2)CC1	u	-8%[70.6 µM]	20µM*	u	-6%[88.5 µM]
CN1CCN(C(=O)c2cc(-c3cc(Cl)cc(Cl)c3)nc3c2cnn3C)CC1	u	x	x	u	i
COc1cccc(CN2CCc3c(cc(C(=O)Nc4ccccc4)n3C)C2)c1	u	-26%	16µM*	45µM*	u
Cc1cc(-c2nccc3c(=O)cc(N(C)C)oc23)ccn1	u	1%[70.6 µM]	i	-6%[230 µM]	u
O=C1NC(=NC2CCCC2)C2(CCN(Cc3cccnc3)CC2)N1c1cc(F)cc(F)c1	32µM*	x	x	i	2%
CC1(COCC2CC2)COc2ccc(C(=O)Nc3ccc4[nH]ccc4c3)cc2N1 (stereo not given)	45µM*	u	16µM*	u	-8%[88.5 µM]
COc1ccccc1CC(=O)Nc1ccc2c(N3CCCCC3)ncnc2c1	u	u	i	25µM*	-3%
COc1ccc(C(=O)N[C@H]2CO[C@H]3[C@@H]2OC[C@@H]3n2cc(-c3ccccc3)nn2)cc1	u	-29%[70.6 µM]	i	u	i
CN(Cc1ccc(-c2ccccc2)cc1)Cc1ccccn1	u	-20%[70.6 µM]	50µM*	50µM*	i
Cc1nc(-c2ccccc2)n(Cc2ccccc2Cl)c(=O)c1CCO	45µM*	-7%	i	u	2%
Cc1noc(C)c1-c1cc2cc(CO)oc2c(-c2cccc(OC(C)C)c2)n1	u	-15%[70.6 µM]	i	89µM*	-20%[88.5 µM]
COc1cccc(C(=O)Nc2cc(C3CCCC3)nn2C)c1	u	x	x	u	-2%[88.5 µM]
Cc1cnc(CCNC(=O)C2(c3ccccc3)CC2)n1C1CCCCCC1	u	-4%	i	40µM*	i
COc1cncc(N2C[C@@H]3[C@H](C2)N(CCOc2ccccc2)C(=O)C(C)(C)[S+]3(=O)[O-])c1	u	-11%	i	u	10µM*
COc1ccccc1Oc1ncccc1CNC(=O)c1ccccc1SC	-16%	-3%	32µM*	u	i
COc1ccc(-c2cccc(C(=O)N3CCN([S+](=O)([O-])c4c(C)noc4C)CC3)c2)nn1	u	x	x	-17%	x
COC(=O)[C@@H]1Cc2nc[nH]c2CN1C1CCOCC1	-8%[230 µM]	6%[70.6 µM]	i	-11%[230 µM]	i
O=C(c1ccc(F)cc1)N1Cc2[nH]cnc2C[C@H]1c1nc(-c2ccc3c(c2)OCO3)no1	u	-18%[70.6 µM]	32µM*	u	i
O=C(Nc1ccc(Cl)cc1)NC1CCN(Cc2cccc(-c3cccs3)c2)CC1	13µM*	x	x	20µM*	-20%
COc1ccc(C(=O)N[C@@H]2CCC[C@@H]2C(=O)N2CCN(c3cccc(Cl)c3)CC2)cn1	u	0%	i	u	i
CCn1cc(-c2ccc(OC)cc2)cc1C(=O)NCC(=O)OC	-13%	-8%	i	-15%	u
N#Cc1cccc(-c2ccnc(N[C@H]3CO[C@H]4[C@@H]3OC[C@H]4OC(=O)Nc3cccc(C(F)(F)F)c3)n2)c1	-22%	u	i	28µM*	u
Cc1nn(-c2ccccc2[N+](=O)[O-])c(C)c1[C@@H]1C=C[C@@H](NCc2ccc(F)cc2)C1	89µM*	-10%[70.6 µM]	u	100µM*	i
